In PubChem BioAssay (EPA / NIEHS):
Activity calls are given as the source filed them. The calls were made as follows: active = hit-call score of the fitted dose curve at least 0.9, where 1 is the maximum; inactive = score below 0.9.

Assays:
[1] = BSK_hDFCGF_SRB: Viability Assessment in the BioMAP Diversity Plus: hDFCGF Assay (AID 2283061); conditions: primary human foreskin fibroblasts;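 also: cells exposed to compound for 24 h before the read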
How it was run: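 SRB-based viability read on primary human skin fibroblasts at 24 h: TCA fixation, 0.1% dye, 560 nm. Gain or loss of signal is fitted against the DMSO negative control.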

[2] = read-out: TIMP metallopeptidase inhibitor 1 (TIMP1), TIMP1 (gene 7076); assay: BSK_hDFCGF_TIMP1: BioMAP Diversity Plus: hDFCGF Assay for TIMP metallopeptidase inhibitor 1 (TIMP1) Biomarker Activity (AID 2283062); conditions: primary human foreskin fibroblasts; actives raise or lower the signal
How it was run: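 Bidirectional curve fitting against DMSO baseline yielded this endpoint, based on ELISA detection of TIMP-1 in primary human foreskin fibroblasts exposed to compound for 24 h.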

[3] = read-out: Monokine induced gamma interferon (MIG), CXCL9 (gene 4283); assay: BSK_hDFCGF_MIG: BioMAP Diversity Plus: hDFCGF Assay for Monokine induced gamma interferon (MIG) Biomarker Activity (AID 2283063); conditions: primary human foreskin fibroblasts; actives raise or lower the signal
How it was run: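 Endpoint derived by bidirectional fitting relative to DMSO; MIG quantified via ELISA in primary human foreskin fibroblasts harvested 24 h after dosing.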

[4] = read-out: Matrix Metallopeptidase 1 (MMP1), MMP1 (gene 4312); assay: BSK_hDFCGF_MMP1: BioMAP Diversity Plus: hDFCGF Assay for Matrix Metallopeptidase 1 (MMP1) Biomarker Activity (AID 2283064); conditions: primary human foreskin fibroblasts; actives raise or lower the signal
How it was run: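 Primary human foreskin fibroblasts in the hDFCGF system were dosed with test chemical, and MMP1 was measured by ELISA 24 h later. Values come from bidirectional curve fitting against the DMSO baseline.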

[5] = read-out: Vascular cell adhesion molecule 1 (VCAM1), VCAM1 (gene 7412); assay: BSK_hDFCGF_VCAM1: BioMAP Diversity Plus: hDFCGF Assay for Vascular cell adhesion molecule 1 (VCAM1) Biomarker Activity (AID 2283065); conditions: primary human foreskin fibroblasts; actives raise or lower the signal;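 as to AC50: VCAM-1 protein level quantified by ELISA after 24 h chemical exposure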
How it was run: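 Measured after 24 h chemical treatment of primary human skin fibroblasts, VCAM-1 was detected by ELISA and concentration-response analysed in both directions versus DMSO vehicle.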

[6] = read-out: Interferon-gamma inducible Protein 10 (IP10), CXCL10 (gene 3627); assay: BSK_KF3CT_IP10: BioMAP Diversity Plus: KF3CT Assay for Interferon-gamma inducible Protein 10 (IP10) Biomarker Activity (AID 2283068); conditions: primary human keratinocytes with fibroblasts; actives raise or lower the signal
How it was run: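 KF3CT co-culture (keratinocytes + foreskin fibroblasts), 24 h compound, IP-10 by ELISA; bidirectional fit vs DMSO baseline.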

[7] = BSK_KF3CT_SRB: Viability Assessment in the BioMAP Diversity Plus: KF3CT Assay (AID 2283069); conditions: primary human keratinocytes with fibroblasts;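 also: total protein by sulforhodamine B staining as a cytotoxicity measure; read 24 h after compound addition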
How it was run: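 Human primary keratinocyte plus foreskin fibroblast co-culture exposed to chemicals for 24 h. Total protein measured by 0.1% sulforhodamine B staining after 10% TCA fixation, read at 560 nm; bidirectional fitting versus DMSO baseline.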

[8] = read-out: Interleukin-1 alpha (IL1a), IL1A (gene 3552); assay: BSK_KF3CT_IL1a: BioMAP Diversity Plus: KF3CT Assay for Interleukin-1 alpha (IL1a) Biomarker Activity (AID 2283070); conditions: primary human keratinocytes with fibroblasts; actives raise or lower the signal
How it was run: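 Human keratinocyte plus foreskin fibroblast primary co-culture, sampled 24 h after chemical dosing. IL-1a measured by ELISA; responses fitted bidirectionally against DMSO baseline (negative control), so gain or loss of signal both count.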

[9] = read-out: TIMP metallopeptidase inhibitor 2 (TIMP2), TIMP2 (gene 7077); assay: BSK_KF3CT_TIMP2: BioMAP Diversity Plus: KF3CT Assay for TIMP metallopeptidase inhibitor 2 (TIMP2) Biomarker Activity (AID 2283071); conditions: primary human keratinocytes with fibroblasts; actives raise or lower the signal
How it was run: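 Keratinocyte–fibroblast co-culture, 24 h exposure; TIMP-2 ELISA, DMSO-normalised bidirectional fit. Parallel SRB (0.1%, TCA-fixed, 560 nm) total-protein staining gauges cytotoxicity.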

[10] = read-out: Transforming growth factor beta 1 (TGFb1), TGFB1 (gene 7040); assay: BSK_KF3CT_TGFb1: BioMAP Diversity Plus: KF3CT Assay for Transforming growth factor beta 1 (TGFb1) Biomarker Activity (AID 2283072); conditions: primary human keratinocytes with fibroblasts; actives raise or lower the signal
How it was run: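 Signal changes in either direction, relative to DMSO, define activity here. TGF-b1 is read by ELISA from a human keratinocyte-fibroblast co-culture 24 h post-dose.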

[11] = read-out: C-C motif chemokine 2 (Homo sapiens) (UniProt P13500); assay: BSK_KF3CT_MCP1: BioMAP Diversity Plus: KF3CT Assay for Monocyte Chemoattractant Protein 1 (MCP1/CCL2) Biomarker Activity (AID 2283073); conditions: primary human keratinocytes with fibroblasts; actives raise or lower the signal
How it was run: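 Biomarker MCP-1 is measured by ELISA in primary human keratinocytes co-cultured with foreskin fibroblasts, 24 h after chemical treatment; DMSO serves as the negative control and activity baseline.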

[12] = read-out: Matrix Metallopeptidase 9 (MMP9), MMP9 (gene 4318); assay: BSK_KF3CT_MMP9: BioMAP Diversity Plus: KF3CT Assay for Matrix Metallopeptidase 9 (MMP9) Biomarker Activity (AID 2283074); conditions: primary human keratinocytes with fibroblasts; actives raise or lower the signal;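 as to AC50: MMP9 protein level quantified by ELISA in the co-culture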
How it was run: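 Keratinocyte plus foreskin fibroblast human primary skin co-culture was dosed with chemical and MMP-9 was quantified by ELISA 24 h later. Bidirectional curve fitting used DMSO as negative control and activity baseline.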

[13] = read-out: urokinase plasminogen activator (uPA), PLAU (gene 5328); assay: BSK_KF3CT_uPA: BioMAP Diversity Plus: KF3CT Assay for urokinase plasminogen activator (uPA) Biomarker Activity (AID 2283075); conditions: primary human keratinocytes with fibroblasts; actives raise or lower the signal
How it was run: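 Human keratinocyte plus foreskin fibroblast primary co-culture exposed to chemical for 24 h. uPA levels were quantified by ELISA, and activity was fitted bidirectionally against a DMSO negative-control baseline.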

CD40, CD40 (gene 958) = assay: BSK_LPS_CD40: BioMAP Diversity Plus: LPS Assay for CD40 Biomarker Activity (AID 2283076); conditions: primary human HUVEC with PBMC; actives raise or lower the signal
How it was run: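 Using a multiplexed primary human co-culture (umbilical vein endothelium plus PBMC), CD40 was read by ELISA 24 h after dosing, with cytotoxicity tracked by sulforhodamine B staining of parallel cultures and activity fitted bidirectionally versus DMSO.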

[14] = read-out: E-selectin (Homo sapiens) (UniProt P16581); assay: BSK_LPS_Eselectin: BioMAP Diversity Plus: LPS Assay for Eselectin Biomarker Activity (AID 2283077); conditions: primary human HUVEC with PBMC; actives raise or lower the signal
How it was run: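 Dose chemical onto LPS-driven HUVEC/PBMC co-culture; after 24 h, run ELISA for E-selectin; fit up- and down-going responses relative to DMSO control.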

[15] = read-out: Interleukin-8 (IL8), CXCL8 (gene 3576); assay: BSK_LPS_IL8: BioMAP Diversity Plus: LPS Assay for Interleukin-8 (IL8) Biomarker Activity (AID 2283078); conditions: primary human HUVEC with PBMC; actives raise or lower the signal
How it was run: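 In this LPS system, chemical-treated human umbilical vein endothelium/PBMC co-cultures were harvested at 24 h for IL-8 ELISA.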

[16] = BSK_LPS_SRB: Viability Assessment in the BioMAP Diversity Plus: LPS Assay (AID 2283079); conditions: primary human HUVEC with PBMC;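 also: total protein by sulforhodamine B absorbance as a cytotoxicity measure; measured one day after compound addition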
How it was run: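 Cytotoxicity endpoint in human endothelial–PBMC co-culture: 24 h exposure, then SRB (0.1%) staining, 560 nm read.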

[17] = read-out: Interleukin-1 alpha (IL1a), IL1A (gene 3552); assay: BSK_LPS_IL1a: BioMAP Diversity Plus: LPS Assay for Interleukin-1 alpha (IL1a) Biomarker Activity (AID 2283080); conditions: primary human HUVEC with PBMC; actives raise or lower the signal
How it was run: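 Primary human HUVEC and PBMC co-culture stimulated with LPS is dosed and harvested at 24 h. Both increases and decreases in ELISA-measured IL-1a are scored relative to DMSO.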

[18] = read-out: Intercellular Adhesion Molecule 1 (ICAM1), ICAM1 (gene 3383); assay: BSK_KF3CT_ICAM1: BioMAP Diversity Plus: KF3CT Assay for Intercellular Adhesion Molecule 1 (ICAM1) Biomarker Activity (AID 2283067); conditions: primary human keratinocytes with fibroblasts; actives raise or lower the signal
How it was run: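 Bidirectional curve fitting against a DMSO baseline was applied to ICAM-1 ELISA signal from primary human skin co-cultures harvested 24 h after treatment, with SRB staining of parallel wells for overt cytotoxicity.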

Measured: AC50

Chain of E-selectin (Homo sapiens) (P16581 whole entry, looked up): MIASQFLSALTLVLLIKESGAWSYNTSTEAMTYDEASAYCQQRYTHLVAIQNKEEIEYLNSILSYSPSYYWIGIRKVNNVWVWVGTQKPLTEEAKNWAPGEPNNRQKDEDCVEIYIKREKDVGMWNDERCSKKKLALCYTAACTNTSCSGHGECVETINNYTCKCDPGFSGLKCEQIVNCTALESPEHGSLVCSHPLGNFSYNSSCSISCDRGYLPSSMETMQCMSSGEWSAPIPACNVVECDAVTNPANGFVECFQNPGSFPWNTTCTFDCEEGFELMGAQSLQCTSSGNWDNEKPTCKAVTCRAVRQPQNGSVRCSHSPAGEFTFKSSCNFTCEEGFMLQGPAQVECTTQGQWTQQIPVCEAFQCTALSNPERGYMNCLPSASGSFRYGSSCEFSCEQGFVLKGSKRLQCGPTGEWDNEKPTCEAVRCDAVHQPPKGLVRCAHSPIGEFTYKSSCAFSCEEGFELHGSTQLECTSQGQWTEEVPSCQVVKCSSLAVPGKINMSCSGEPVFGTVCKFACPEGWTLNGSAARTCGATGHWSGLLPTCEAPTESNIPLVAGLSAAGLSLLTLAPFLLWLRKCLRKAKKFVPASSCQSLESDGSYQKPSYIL

BrCCBr
not listed: [18]
inactive: all other assays above

C(=NC1CCCCC1)=NC1CCCCC1
active: [1] 13.8 µM | [2] 14.9 µM | [3] 26.8 µM | [4] 32.7 µM | [5] 10.7 µM | [6] 14.9 µM | [7] 15 µM | [8] 17.2 µM | [9] 20 µM | [10] 9.13 µM | [11] 29.4 µM | [12] 12.6 µM | [13] 28.8 µM | CD40, CD40 (gene 958) 27.4 µM | [14] 34.9 µM | [15] 30.9 µM | [16] 32.8 µM | [17] 29.4 µM

Cc1ccccc1N
not listed: [18]
inactive: all other assays above

ClC1(Cl)C2(Cl)C3(Cl)C4(Cl)C(Cl)(Cl)C5(Cl)C3(Cl)C1(Cl)C5(Cl)C24Cl (configuration not stated)
not listed: [18]
inactive: all other assays above

O=[N+]([O-])c1ccc(O)c([N+](=O)[O-])c1
inactive: all assays above

OCc1ccco1
inactive: all assays above

Cn1sc(Cl)cc1=O
active: [1] 30.5 µM | [2] 29.8 µM | [3] 27.9 µM | [4] 32.8 µM | [5] 23.4 µM | CD40, CD40 (gene 958) 26 µM | [14] 35.4 µM | [17] 29.3 µM
not listed: [18]
inactive: all other assays above

Oc1ccc(-c2ccccc2)cc1
active: [8] 11.5 µM | [11] 0.016 µM
not listed: [18]
inactive: all other assays above

ClC1=C(Cl)[C@]2(Cl)[C@H]3[C@H]([C@H]4C=C[C@H]3C4)[C@@]1(Cl)C2(Cl)Cl
active: [5] 6.26 µM | [10] 2.86 µM | [15] 0.16 µM | [16] 5.73 µM
not listed: [18]
inactive: all other assays above

O=S(=O)(c1ccc(Cl)cc1)c1ccc(Cl)cc1
active: [5] 5.32 µM
not listed: [18]
inactive: all other assays above

ClC(Cl)=C(Cl)C(Cl)=C(Cl)Cl
active: [2] 20 µM | [4] 32 µM | [6] 36.3 µM | [7] 34.1 µM | [8] 20 µM | [9] 26.9 µM | [10] 29.2 µM | [11] 20 µM | [12] 28.9 µM | CD40, CD40 (gene 958) 31.4 µM | [16] 3.97 µM | [17] 31 µM
inactive: [1] | [3] | [5] | [13] | [14] | [15]

Oc1cccc2cccnc12
inactive: CD40, CD40 (gene 958) | [14] | [15] | [16] | [17]
active: [1] 0.564 µM | [2] 0.201 µM | [3] 0.169 µM | [4] 0.927 µM | [5] 1.03 µM | [18] 2.14 µM | [6] 2.55 µM | [7] 2.78 µM | [8] 2.13 µM | [9] 3.68 µM | [10] 2.35 µM | [11] 2 µM | [12] 2.46 µM | [13] 2.74 µM

CC(=O)[O][Hg][c]1ccccc1
active: [1] 0.464 µM | [2] 0.148 µM | [3] 0.208 µM | [4] 0.148 µM | [5] 0.511 µM | [18] 0.467 µM | [6] 0.148 µM | [7] 0.617 µM | [8] 0.707 µM | [9] 0.148 µM | [10] 0.146 µM | [12] 0.189 µM | [13] 0.625 µM | CD40, CD40 (gene 958) 1.62 µM | [14] 3.35 µM | [15] 6.47 µM | [16] 1.09 µM | [17] 1.25 µM
